Source: the supplement of paper PMC12494721
Where a name gives a salt, the structure may show the parent alone.

Assays:
Conditions in all cases: incubation time: 27 h, anaerobic, 37 °C;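 for the amine columns active = adjusted P below 0.05 in both replicates with a change the same way and a mean fold change under 0.8 or over 1.25; inactive = the rest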
[1] = test system: Clostridium sporogenes DSM 1664; assay: growth (OD595) fold change vs plate DMSO controls (fold change (ratio)); higher = more growth
Outline: (§1)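 After 27 h at 37 °C under anaerobic conditions, 96-well cultures in mGAM were shaken and read at 595 nm. The readings were blank-subtracted, corrected for compound background using 20 µM compound solutions in water, and converted to OD with a calibration factor of 5. Growth is defined as the fold change over the median of DMSO controls on each plate. Fold changes above 1.5 were set to NA, and each value is the mean of 2 biological replicates.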

Escherichia coli IAI1 [2] = assay: as above
Outline: as §1

[3] = test system: Klebsiella aerogenes DSM 30053; assay: as above
Outline: as §1

[4] = test system: Ruminococcus gnavus DSM 108212; assay: as above
Outline: as §1

[5] = test system: Klebsiella aerogenes DSM 30053; assay: fold change of Histamine concentration vs plate DMSO controls (fold change (ratio)); higher = more amine produced, active = hit call of the paper (significant change in both replicates, either direction)
Outline: (§2)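 Anaerobic mGAM cultures of four gut bacterial strains were grown at 37 °C for 27 h in 80 µL wells, starting at OD 0.1 before 1:1 dilution. Compounds were at 20 µM final (sweeteners 50 µM). Whole cultures were extracted with cold acetonitrile/methanol containing 0.1% formic acid and centrifuged. Amines were quantified by LC–triple-quadrupole MS (dynamic MRM) against external calibration curves and drift-corrected within batch. Each value is the fold change versus plate DMSO controls, averaged over 2 biological replicates.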

[6] = test system: Clostridium sporogenes DSM 1664; assay: fold change of Tryptamine concentration vs plate DMSO controls (fold change (ratio)); higher = more amine produced, active = hit call of the paper (significant change in both replicates, either direction)
Outline: as §2

[7] = test system: Ruminococcus gnavus DSM 108212; assay: as above
Outline: as §2

Escherichia coli IAI1 [8] = assay: fold change of Putrescine concentration vs plate DMSO controls (fold change (ratio)); higher = more amine produced, active = hit call of the paper (significant change in both replicates, either direction)
Outline: as §2

[9] = test system: Klebsiella aerogenes DSM 30053; assay: as above
Outline: as §2

Escherichia coli IAI1 [10] = assay: fold change of Cadaverine concentration vs plate DMSO controls (fold change (ratio)); higher = more amine produced, active = hit call of the paper (significant change in both replicates, either direction)
Outline: as §2

[11] = test system: Klebsiella aerogenes DSM 30053; assay: as above
Outline: as §2

[12] = test system: Ruminococcus gnavus DSM 108212; assay: fold change of 2-Phenylethylamine concentration vs plate DMSO controls (fold change (ratio)); higher = more amine produced, active = hit call of the paper (significant change in both replicates, either direction)
Outline: as §2

Compound | growth [1] | growth (Escherichia coli IAI1 [2]) | growth [3] | growth [4] | fold change of Histamine concentration [5] | fold change of Tryptamine concentration [6] | fold change of Tryptamine concentration [7] | fold change of Putrescine concentration (Escherichia coli IAI1 [8]) | fold change of Putrescine concentration [9] | fold change of Cadaverine concentration (Escherichia coli IAI1 [10]) | fold change of Cadaverine concentration [11] | fold change of 2-Phenylethylamine concentration [12]
CC(=O)c1ccc(S(=O)(=O)NC(=O)NC2CCCCC2)cc1 [Acetohexamide] (20 µM) | 0.85 | 1.02 | 0.972 | 1.33 | 1.05 (inactive) | 1.03 (inactive) | 0.951 (inactive) | 0.999 (inactive) | 1 (inactive) | 1.05 (inactive) | 0.984 (inactive) | 0.942 (inactive)
CC(C)Nc1ncccn1 [Isaxonine] (20 µM) | 1.12 | 0.989 | 1.07 | 1.01 | 0.936 (inactive) | 1.05 (inactive) | 0.919 (inactive) | 1 (inactive) | 1.04 (inactive) | 1.01 (inactive) | 1.01 (inactive) | 0.894 (inactive)
O=C(O)Cc1ccccc1Oc1ccc(Cl)cc1Cl [Fenclofenac] (20 µM) | 0.896 | 1.02 | 0.998 | 1 | 1.01 (inactive) | 0.984 (inactive) | 1.02 (inactive) | 1.02 (inactive) | 1.01 (inactive) | 0.999 (inactive) | 1.01 (inactive) | 1.07 (inactive)
OC[C@H]1O[C@@](CO)(OC[C@@]2(OC[C@@]3(O[C@H]4O[C@H](CO)[C@@H](O)[C@H](O)[C@H]4O)O[C@H](CO)[C@@H](O)[C@@H]3O)O[C@H](CO)[C@@H](O)[C@@H]2O)[C@@H](O)[C@@H]1O [Nystose] (50 µM) | 1.05 | 1.09 | 1.02 | 1.05 | 1.05 (inactive) | 1.01 (inactive) | 1 (inactive) | 0.999 (inactive) | 1.01 (inactive) | 0.958 (inactive) | 0.995 (inactive) | 0.994 (inactive)
CC(=O)SCC(Cc1ccccc1)C(=O)NCC(=O)OCc1ccccc1 (stereo not drawn) [Racecadotril] (20 µM) | 1.06 | 1 | 0.986 | 0.929 | 0.978 (inactive) | 0.941 (inactive) | 1.01 (inactive) | 0.991 (inactive) | 0.991 (inactive) | 0.985 (inactive) | 0.999 (inactive) | 0.954 (inactive)
Clc1ccc(COC(Cn2ccnc2)c2ccc(Cl)cc2Cl)cc1 (stereo not drawn) [Econazole nitrate] (20 µM) | 1.35 | 1.01 | 1.08 | 0.481 | 0.83 (inactive) | 0.815 (inactive) | 0.357 (active) | 1.01 (inactive) | 0.963 (inactive) | 1.02 (inactive) | 1.01 (inactive) | 0.404 (active)
CN(C)CCOC(c1ccccc1)c1ccccc1 [Diphenhydramine hydrochloride] (20 µM) | 0.881 | 0.994 | 0.974 | 1.25 | 1 (inactive) | 1.05 (inactive) | 0.945 (inactive) | 0.962 (inactive) | 0.996 (inactive) | 0.98 (inactive) | 0.985 (inactive) | 0.914 (inactive)
CCCOc1cc(N)ccc1C(=O)OCCN(CC)CC [Propoxycaine hydrochloride] (20 µM) | 0.975 | 1.01 | 1 | 1.35 | 0.991 (inactive) | 1.02 (inactive) | 1.05 (inactive) | 0.956 (inactive) | 0.986 (inactive) | 0.967 (inactive) | 1.01 (inactive) | 1.09 (inactive)
COc1cccc2c1C(=O)c1c(O)c3c(c(O)c1C2=O)C[C@@](O)(C(=O)CO)C[C@@H]3O[C@H]1C[C@H](N)[C@@H](O)[C@H](C)O1 [Epirubicin hydrochloride] (20 µM) | 0.607 | 0.0185 | 0 | 0.386 | 1.01 (inactive) | 0.953 (inactive) | 0.966 (inactive) | 1.07 (inactive) | 0.998 (inactive) | 1.04 (inactive) | 1.02 (inactive) | 0.934 (inactive)
CN[C@@H]1[C@@H](O[C@H]2O[C@H](CO)[C@@H](N)[C@H](O)[C@H]2O)OC2C[C@@H](N)[C@@H](O[C@H]3[C@H](O)[C@@H](O)[C@H](N)C[C@@H]3N)OC2[C@@H]1O (stereo partly drawn) [Apramycin] (20 µM) | 1.18 | 0.982 | 0.996 | 1.03 | 1.05 (inactive) | 0.998 (inactive) | 0.96 (inactive) | 1 (inactive) | 1.05 (inactive) | 1 (inactive) | 1.02 (inactive) | 0.905 (inactive)
CN1CCc2c(c3ccccc3n2Cc2ccccc2)C1 [Mebhydroline 1,5-naphtalenedisulfonate] (20 µM) | 0.931 | 0.967 | 1.04 | 0.742 | 1.01 (inactive) | 1.05 (inactive) | 0.911 (inactive) | 0.987 (inactive) | 0.991 (inactive) | 0.982 (inactive) | 1.01 (inactive) | 0.898 (inactive)
O=C(NCc1ncc(C(F)(F)F)cc1Cl)c1c(Cl)cccc1Cl (20 µM) | 1 | 0.98 | 1 | 1.03 | 1.01 (inactive) | 0.989 (inactive) | 1.01 (inactive) | 1.01 (inactive) | 1.02 (inactive) | 1.01 (inactive) | 1.01 (inactive) | 0.956 (inactive)
NC(N)=Nc1nc(CSCCN/C=N/S(=O)(=O)c2ccc(Br)cc2)cs1 [Ebrotidine] (20 µM) | 1.02 | 1.02 | 0.989 | 1.02 | 1.03 (inactive) | 0.91 (inactive) | 0.836 (inactive) | 0.974 (inactive) | 0.991 (inactive) | 1.06 (inactive) | 1.01 (inactive) | 0.887 (inactive)
CCCN1CCCC[C@H]1C(=O)Nc1c(C)cccc1C [Ropivacaine hydrochloride] (20 µM) | 1.02 | 0.971 | 0.964 | 0.779 | 1.13 (inactive) | 1.13 (inactive) | 1.02 (inactive) | 0.946 (inactive) | 1.04 (inactive) | 1.03 (inactive) | 0.961 (inactive) | 1.01 (inactive)
NC(=O)N1c2ccccc2C=Cc2ccccc21 [Carbamazepine] (20 µM) | 0.968 | 1.08 | 1.01 | 1.17 | 1.03 (inactive) | 0.973 (inactive) | 1.02 (inactive) | 1.03 (inactive) | 1 (inactive) | 1.04 (inactive) | 1.01 (inactive) | 0.987 (inactive)
Cc1cccn2c(=O)c(-c3nnn[nH]3)cnc12 [Pemirolast potassium] (20 µM) | 0.934 | 0.984 | 0.975 | 0.807 | 1.03 (inactive) | 1.02 (inactive) | 1.01 (inactive) | 0.994 (inactive) | 1.01 (inactive) | 0.992 (inactive) | 1 (inactive) | 1.04 (inactive)
CCCCNc1c(C(=O)OCC)c(C)nc2c1cnn2CC [Tracazolate hydrochloride] (20 µM) | 1.14 | 0.998 | 1.01 | 0.943 | 0.977 (inactive) | 0.933 (inactive) | 1.08 (inactive) | 1.01 (inactive) | 0.993 (inactive) | 1.03 (inactive) | 1 (inactive) | 1.11 (inactive)
CNC(C)CCC=C(C)C (stereo not drawn) [Isometheptene mucate] (20 µM) | 0.966 | 0.977 | 1.01 | 1.24 | 1.09 (inactive) | 0.944 (inactive) | 1.01 (inactive) | 0.979 (inactive) | 1.04 (inactive) | 1.01 (inactive) | 1.02 (inactive) | 0.954 (inactive)
CC(C)NCC(O)c1ccc(O)c(O)c1 (single isomer, unassigned; (+)) [(+) Isoproterenol-(+)-bitartrate salt] (20 µM) | 1.02 | 1.06 | 0.995 | 1.06 | 1.03 (inactive) | 1.01 (inactive) | 0.989 (inactive) | 0.979 (inactive) | 0.997 (inactive) | 0.976 (inactive) | 0.974 (inactive) | 0.984 (inactive)
O=C(O)CNC(=O)C(CS)Cc1ccccc1 (stereo not drawn) [Thiorphan] (20 µM) | 1.06 | 1.02 | 1.05 | 0.855 | 0.964 (inactive) | 1.22 (inactive) | 1.04 (inactive) | 0.969 (inactive) | 0.983 (inactive) | 0.956 (inactive) | 1.02 (inactive) | 1.02 (inactive)
O=C1NCN(c2ccccc2)C12CCN(CCCC(c1ccc(F)cc1)c1ccc(F)cc1)CC2 [Fluspirilene] (20 µM) | 0.921 | 0.951 | 1.01 | 1.01 | 0.981 (inactive) | 0.959 (inactive) | 0.814 (inactive) | 0.996 (inactive) | 0.994 (inactive) | 1.02 (inactive) | 0.995 (inactive) | 0.884 (inactive)
COc1cc(C)nc(-n2nc(C)cc2OC)n1 [Epirizole] (20 µM) | 0.918 | 0.98 | 1 | 0.89 | 1.02 (inactive) | 1.04 (inactive) | 0.971 (inactive) | 0.949 (inactive) | 1.02 (inactive) | 1.01 (inactive) | 1.02 (inactive) | 1.02 (inactive)
COc1ccccc1Oc1c(NS(=O)(=O)c2ccc(C(C)(C)C)cc2)nc(-c2ncccn2)nc1OCCO [Bosentan] (20 µM) | 1.15 | 1.14 | 1.23 | 1.2 | 0.938 (inactive) | 0.987 (inactive) | 0.978 (inactive) | 1.09 (inactive) | 1.05 (inactive) | 1.03 (inactive) | 1.04 (inactive) | 0.959 (inactive)
CN[C@H](CC(C)C)C(=O)N[C@H]1C(=O)N[C@@H](CC(N)=O)C(=O)N[C@H]2C(=O)N[C@H]3C(=O)N[C@H](C(=O)N[C@H](C(=O)O)c4cc(O)cc(O)c4-c4cc3ccc4O)[C@H](O)c3ccc(c(Cl)c3)Oc3cc2cc(c3O[C@@H]2O[C@H](CO)[C@@H](O)[C@H](O)[C@H]2O[C@H]2C[C@](C)(N)[C@H](O)[C@H](C)O2)Oc2ccc(cc2Cl)[C@H]1O [Vancomycin hydrochloride] (20 µM) | 0 | 1.06 | 1.01 | 0.17 | 1.07 (inactive) | 0.0328 (active) | 0.0491 (active) | 1.01 (inactive) | 1.04 (inactive) | 0.953 (inactive) | 0.998 (inactive) | 0.0538 (active)
